Test results taken from paper PMC4336329 (PLoS ONE, 2015).
Hit rate of the full screen: of about 310,000 compounds, about 2,200 (0.71%) showed an effect of 50% or more. The effect is printed as a negative number. The sample as a whole holds a higher share of strong results than the screen did.

Biological target: human ether-à-go-go-related gene (hERG) potassium channel (human, UniProt Q12809)
Assay: primary screen, population patch clamp on CHO cells stably expressing hERG; higher = less effect of the substance
Method: Briefly, Chinese hamster ovary (CHO) cells stably expressing the hERG channel were dislodged from tissue culture flasks and dispensed into PPC plates. […] During the recording, background leak currents were estimated by a 100 ms step to -80 mV from an initial holding potential of -70 mV and subtracted from the subsequent current measurement. The campaign was conducted in two phases using slight differences in recording protocol. In the first phase, the initial voltage pulse used a 100 ms step to -30 mV from a holding potential of -70 mV, a 2 s conditioning step to +25 mV, and a 2 s test step to -30 mV. During the second phase of the screen, the potential during the conditioning step was raised to +45 mV. In both phases of the campaign, a secondary voltage pulse was applied using the same parameters as the second phase initial pulse. The initial and secondary pulses were applied in the absence of compound, and upon application of 1 μM and 10 μM test concentrations. Small molecule effects on hERG current density were quantified by […].

human ether-à-go-go-related gene (hERG) potassium channel, sequence (Q12809 whole entry, looked up): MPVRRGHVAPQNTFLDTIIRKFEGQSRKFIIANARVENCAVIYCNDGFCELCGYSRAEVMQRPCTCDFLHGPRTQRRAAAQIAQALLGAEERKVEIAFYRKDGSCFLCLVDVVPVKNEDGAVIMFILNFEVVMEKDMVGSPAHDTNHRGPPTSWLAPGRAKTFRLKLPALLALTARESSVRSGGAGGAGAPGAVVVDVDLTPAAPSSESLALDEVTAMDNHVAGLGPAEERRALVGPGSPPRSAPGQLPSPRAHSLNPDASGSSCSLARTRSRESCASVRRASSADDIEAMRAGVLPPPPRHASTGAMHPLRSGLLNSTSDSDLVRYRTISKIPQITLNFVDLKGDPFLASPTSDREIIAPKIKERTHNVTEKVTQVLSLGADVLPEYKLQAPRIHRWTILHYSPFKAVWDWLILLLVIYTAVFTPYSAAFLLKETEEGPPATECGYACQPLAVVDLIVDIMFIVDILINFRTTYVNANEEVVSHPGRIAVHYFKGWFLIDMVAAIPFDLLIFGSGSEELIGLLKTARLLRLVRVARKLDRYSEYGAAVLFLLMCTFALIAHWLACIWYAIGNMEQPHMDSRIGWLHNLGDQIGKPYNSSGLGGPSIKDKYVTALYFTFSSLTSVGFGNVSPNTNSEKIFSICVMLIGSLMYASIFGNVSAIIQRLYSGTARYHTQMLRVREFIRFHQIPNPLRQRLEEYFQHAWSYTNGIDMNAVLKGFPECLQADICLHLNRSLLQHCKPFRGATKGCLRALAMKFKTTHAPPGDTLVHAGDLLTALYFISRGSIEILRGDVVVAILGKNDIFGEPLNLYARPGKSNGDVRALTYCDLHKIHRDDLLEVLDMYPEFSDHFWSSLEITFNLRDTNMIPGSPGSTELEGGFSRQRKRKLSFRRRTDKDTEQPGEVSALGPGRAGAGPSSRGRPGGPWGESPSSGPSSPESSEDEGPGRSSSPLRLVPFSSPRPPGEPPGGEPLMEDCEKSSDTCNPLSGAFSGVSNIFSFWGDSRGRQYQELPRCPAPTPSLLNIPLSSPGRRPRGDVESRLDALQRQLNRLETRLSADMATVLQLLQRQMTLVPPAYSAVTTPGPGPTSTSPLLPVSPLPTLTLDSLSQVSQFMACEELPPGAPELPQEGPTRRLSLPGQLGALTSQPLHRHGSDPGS

| SMILES | hERG current change (%, negative = inhibition) at 1uM |
| --- | --- |
| Cc1ncc(S(=O)(=O)c2ccccc2)c(-c2ccccc2Cl)n1 | 2.7% |
| N=c1c2c(-c3ccccc3)c(-c3ccccc3)oc2ncn1CCN1CCOCC1 | -63.5% |
| COc1ccc(Nc2nc(N)nc(CN3CCc4ccccc4C3)n2)cc1 | -23.3% |
| C[C@@H](CN1C2=NC[C@H](Cc3ccc(O)cc3)N2C[C@H]1Cc1ccc(O)cc1)NC(=O)CCC1CCCCC1 | 12.5% |
| O=C(CSc1ccc2nnc(-c3cccnc3)n2n1)NCc1ccc2c(c1)OCO2 | 4.47% |
| CCn1c(/C=C/N(C(C)=O)c2ccccc2)[n+](CC)c2ccc(Cl)cc21.[I-] | 5.77% |
| O=C(CSc1ncn(-c2ccccc2)n1)N1CCc2ccccc21 | 1.39% |
| Cc1nonc1NC(=O)CSc1nnc(-c2ccoc2C)n1C | 9.71% |
| CCC1C(=O)CC(c2ccc([N+](=O)[O-])cc2)NC1c1ccc([N+](=O)[O-])cc1 (stereo not shown) | -69.7% |
| O=C(CN(C1CCCCC1)S(=O)(=O)c1ccc(Cl)cc1)NCc1cccnc1 | -60.6% |
| Cc1ccc(-n2ncc3c2CC(C)(C)CC3NC(=O)c2ccc[n+]([O-])c2)cc1 (stereo not shown) | 7.22% |
| COc1ccc(NC(=O)c2cc([N+](=O)[O-])ccc2N2CCN(C)CC2)cc1 | -15.5% |
| O=C(C1CCN(C2CCN(Cc3ccc4cc(F)ccc4n3)CC2)CC1)N1CCCC1 | -78.3% |
| COc1ccc(-c2[nH]ncc2CN2CCN(c3ccccn3)CC2)c(OC)c1 | 2.51% |
| Cc1ccccc1-n1nnnc1SCC(=O)NCC1(N2CCOCC2)CCCCC1 | 6.3% |
| CN1CCC(=NNC(=O)c2ccc(N(Cc3ccccc3Cl)S(C)(=O)=O)cc2)CC1 | 6.54% |
| CCc1ccc(N2C(=O)NC(=O)C(CCc3ccncc3)(CCc3ccncc3)C2=O)cc1 | -41.1% |
| COc1ccc(CNS(=O)(=O)c2ccc3c(c2)CCN3C(=O)C2CC2)cc1 | 5.86% |
| CC(C)CC(=O)Nc1ccc2oc(-c3cccnc3)nc2c1 | 15.3% |
| CCOC(=O)N(NC(=O)C(O)(CC(C)C)CC(C)C)c1ccccc1 | 6.37% |
| Cc1cc2nc(C3CCN(Cc4nnnn4Cc4cccs4)CC3)[nH]c2cc1C | -72.4% |
| Cn1nc(C(F)(F)F)c2cc(C(=O)N3CCOCC3)sc21 | 5.87% |

| SMILES | hERG current change (%, negative = inhibition) at 1uM |
| --- | --- |
| O=[N+]([O-])c1ccc(OCC(O)CN(CCO)CCO)cc1 (stereo not shown) | -16.9% |
| C/C(CC(=O)NCc1ccco1)=N\NC(=O)C(c1ccccc1)c1ccccc1 | 6.69% |
| CC(C)[C@H](NC(=O)CCn1nnc2ccccc2c1=O)C(=O)O | 17.3% |
| Cc1cc(=O)oc2cc(OCC(=O)N3CCCC3)c(Cl)cc12 | 1.63% |
| CC(C)OC(=O)CC(=O)CSc1nc2c(cc1C#N)CCC2 | 16.3% |
| COc1cc(NS(=O)(=O)c2ccc(NC(=O)COc3ccccc3Cl)cc2)nc(OC)n1 | 4.62% |
| O=C(c1ccc(OC2CCN(C/C=C/c3ccc(F)cc3)CC2)cc1)N1CCCC1 | -74.9% |
| Cc1nc(C)n(CC(O)COc2ccc3ccccc3c2)n1 (stereo not shown) | -0.527% |
| O=C1OC(N2C(=O)CC[C@H]2C(=O)Nc2ccc(F)c(F)c2)c2ccccc21 (stereo partly shown) | 8.61% |
| CN(CCNC(=O)c1ccc(CS(=O)(=O)c2ccc(Br)cc2)o1)CCc1ccccc1 | -42% |
| CSc1ccc(CN(C)CC(=O)NCc2ccc(F)cc2)cc1 | -19.3% |
| O=C(CN1CCCCCC1)Nc1ccc(Cl)cn1 | 6.51% |
| COC(=O)c1sccc1-n1cccc1C(=O)C(=O)N1CCOCC1 | -87.6% |
| CC1=C(C(=O)Nc2ccccc2)C(c2coc3ccccc3c2=O)C2=C(CCCC2=O)N1 (stereo not shown) | 10.3% |
| Cc1ccc(S(=O)(=O)CCC(=O)N2CCN(c3ccc([N+](=O)[O-])cc3)CC2)cc1 | -49.9% |
| Cl.Nc1ccc(-c2nc3c(ccc4ccccc43)[nH]2)cc1 | 16.3% |
| Cc1cc(CN(C)C(=O)c2ccc(OC3CCN(Cc4ccccn4)CC3)cc2)on1 | -2.96% |
| O=C(CCN1CCN(CC(=O)Nc2ccccc2F)CC1)Nc1ccccc1F | -38.4% |
| O=C(NCc1ccco1)C(=O)NCC1OCCCN1S(=O)(=O)c1ccc(F)cc1 (stereo not shown) | 10% |
| O=C(CSc1nnc(CNC(=O)c2ccccc2)o1)NCc1ccc2c(c1)OCO2 | 4.4% |
| COCc1nc(-c2ccc(-c3ccc(C)cc3)nc2OC)no1 | 4.81% |
| COc1ccc(C(=O)N/C(=C/c2ccc(Cl)cc2)C(=O)NCc2ccncc2)cc1 | -38.4% |

| SMILES | hERG current change (%, negative = inhibition) at 1uM |
| --- | --- |
| Cc1ccc(C)c(Oc2coc3cc(O)ccc3c2=O)c1 | 0.658% |
| C=CCn1c(=N)c(C(=O)NCCCOC)cc2c(=O)n3cc(C)ccc3nc21 | -41.9% |
| Cc1ccc(S(=O)(=O)Nc2ccc3c(c2)nc(CCN2CCN(c4ccccn4)CC2)n3C)cc1 | -80.7% |
| CC(=O)N1CCC(C(=O)NC2CC(C)(C)Cc3c2cnn3-c2ccc(F)cc2)CC1 (stereo not shown) | -11.3% |
| CN(C)CCNc1nc2sc3c(c2c(=O)n1-c1ccc(F)cc1)CCCCC3 | 6.73% |
| CCOC(=O)C1(CCc2ccccc2)CCN(C2CCSCC2)CC1 | -80.7% |
| CCOC(=S)SCC(=O)Nc1nc(-c2ccc(Br)cc2)cs1 | -92% |
| COc1ccc(N2CCN(C(=O)CSc3ccc([N+](=O)[O-])cc3)CC2)cc1 | -85.1% |
| CCOC(=O)C(C)n1cnc2c(nnn2Cc2ccc(C)cc2)c1=O (stereo not shown) | 11.6% |
| CCN1CCN(c2c(Cl)cccc2NC(=O)c2ccco2)CC1 | -70.7% |
| O=C1C(=O)N(CCN2CCOCC2)C(c2cccc(Cl)c2)/C1=C(\O)c1ccc2c(c1)OCCO2 (stereo not shown) | 2.15% |
| COc1ccc(CCNC(=O)Cn2c(=O)n(CC3CCCO3)c(=O)c3ccccc32)cc1OC (stereo not shown) | 3.58% |
| CC(C)OCC(O)CN1CCC(Cc2ccccc2)CC1.Cl (stereo not shown) | -2.15% |
| CCCCn1nnc(NC(=O)Cc2ccc(Cl)cc2)n1 | -4.74% |
| O=C(N/C(=C\c1ccco1)C(=O)N1CCCC1)c1ccccc1 | 14.4% |
| O=Cc1cn(Cc2ccc(F)cc2)c2ccccc12 | 14.4% |
| O=C(CCCC(=O)NCC1CCCO1)NCC1CCCO1 (stereo not shown) | 3.68% |
| O=C(CN(Cc1ccccc1Cl)C(=O)CN1C(=O)CSc2ccccc21)NC1CC1 | -30.7% |
| CC(C)CCNC(=O)c1c(N)n(Cc2ccc3c(c2)OCO3)c2nc3ccccc3nc12 | 11.9% |
| CCOCCCNC(=O)c1cn(CC)c2ccc(S(=O)(=O)N(C)C3CCCCC3)cc2c1=O | 11.3% |
| Cc1nc(-c2nnc(SCC(=O)Nc3cc(Cl)cc(Cl)c3)n2C)cs1 | 10.6% |
| Cc1ccc([N+](=O)[O-])c(OCCN2CCC(Cc3ccccc3)CC2)c1.O=C(O)C(=O)O | -25.9% |

| SMILES | hERG current change (%, negative = inhibition) at 1uM |
| --- | --- |
| OC(CNCC1(N2CCCCC2)CCCCC1)COc1ccc(Cl)cc1Cl (stereo not shown) | -74.2% |
| O=C(CN=C1NS(=O)(=O)c2ccccc21)OCC(=O)c1ccccc1 | 10.8% |
| CCc1ccc(-c2nc(CN3CCC(C(=O)NCc4ccc(F)cc4)CC3)c(C)o2)cc1 | -12.4% |
| O=C(CCN1CCOCC1)NCC(=O)Nc1ccc(Br)cc1C(=O)c1ccccc1 | -17.6% |
| COc1cc2c(cc1OC)C(COc1cc(C)cc(C)c1)N(C(C)=O)CC2 (stereo not shown) | 2.4% |
| O=C(NCCN1CCOCC1)/C(=C/c1ccc(F)cc1)NC(=O)c1ccccc1 | -58.4% |
| CN(CC(=O)NCc1ccc(F)cc1)Cc1ccc(Br)cc1 | 2.94% |
| COCC(=O)N1CCCC(C(=O)c2ccc(-c3ccccc3)cc2)C1 (stereo not shown) | 0.927% |
| CC(C)(C)n1ncc2c(=O)n(Cc3cccc(Cl)c3)cnc21 | -10.1% |
| N=c1c(C(=O)NCCc2ccccc2)cc2c(=O)n3ccccc3nc2n1CC1CCCO1 (stereo not shown) | -93.8% |
| CC(=O)N1CCN(c2ccccc2NC(=O)Cc2ccc(Cl)cc2)CC1 | -17.2% |
| CCCCC(=O)Nc1ccc2c(c1)nc(CN1CCN(C(=O)OCC)CC1)n2C | 13.1% |
| COc1ccc(C(=O)N2CCC(C(=O)Nc3ccc4c(c3)OCO4)CC2)cc1 | -59% |
| Cc1ccc2nc(SCC(=O)N/N=C/c3ccco3)cc(C)c2c1 | 9.47% |
| COc1ccc(C(=O)C2CCCN(Cc3c[nH]c4ccccc34)C2)c(OC)c1 (stereo not shown) | -58.8% |
| COc1cc2c(cc1OC)C(c1ccc([N+](=O)[O-])cc1)N(C(C)=O)CC2 (stereo not shown) | 5.11% |
| CC(C)(C)c1csc(NC(=O)c2c(F)c(F)c(F)c(F)c2F)n1 | -2.19% |
| CC(=O)Nc1cccc(N2CCCC2=O)c1 | 4.99% |
| Cc1csc(NC(=O)CSc2nncs2)n1 | 8.29% |
| Cc1cc(NC(=O)CSc2nc3c(c(=O)n2-c2ccccc2)SC(C)C3)no1 (stereo not shown) | -8.78% |
| Fc1cccc(C2NC(=S)NC3=C2N2CCC3CC2)c1 (stereo not shown) | 1.79% |
| COc1ccc(OCCSc2nc(C)c(Cc3ccccc3)c(=O)[nH]2)cc1 | 7.38% |
